The source of these data is PubChem BioAssay (NCATS).

Each structure is given as a SMILES string. Records with an inconclusive call do not appear. Calls of active or inactive are those of the source. Calls come from the whole dose curve; as a rule, active = well fitted cell-killing curve with a large enough effect; inconclusive = small, poorly fitted or top-dose-only effect, or effect the other way; inactive = no such curve, though single readings can be large or run the other way.
Potency is the fitted concentration of half-maximal effect.

The nature of this experiment: Quantitative High-Throughput drug screen in 47 multiple myeloma cell lines against the NCATS MIPE library collection: KMM1_JCRB cell viability assay (AID 1918960). Note: nearly all actives have a fitted effect of over 30% in size. Particulars: KMM1 myeloma viability, CellTiter-Glo ATP luminescence, 48 h; series mostly up to 45.8 µM; viability (% of DMSO): at the top concentration. The source says:
PI: Beverly A. Mock Ph.D.
Laboratory of Cancer Biology and Genetics,
Center for Cancer Research, National Cancer Institute,
National Institute of Health, Bethesda, Maryland
Drug resistance and disease progression are common in multiple myeloma (MM) patients, underscoring the need for new therapeutic combinations. […] We hypothesized that effective combinations would reduce MYC expression and enhance p16 activity. […] These preclinical data identify potentially useful drug combinations for evaluation in drug-resistant MM and reveal potential mechanisms of combined drug sensitivity.
Described herein is the primary MIPE qHTS used to cherrypick compounds. Validated compounds were then further tested for potential synergistic activiy.
[1] Peat TJ, Gaikwad SM, Dubois W, Gyabaah-Kessie N, Zhang S, Gorjifard S, Phyo Z, Andres M, Hughitt VK, Simpson RM, Miller MA, Girvin AT, Taylor A, Williams D, D'Antonio N, Zhang Y, Rajagopalan A, Flietner E, Wilson K, Zhang X, Shinn P, Klumpp-Thomas C, McKnight C, Itkin Z, Chen L, Kazandijian D, Zhang J, Michalowski AM, Simmons JK, Keats J, Thomas CJ, Mock BA. Drug combinations identified by high-throughput screening promote cell cycle transition and upregulate Smad pathways in myeloma. Cancer Lett. 2023 Aug 1;568:216284. doi: 10.1016/j.canlet.2023.216284. Epub 2023 Jun 24. PMID: 37356470; PMCID: PMC10408729.
SEQUENCE No. (e.g., 1, 2, 3, etc.); […] (e.g., Cells, Incubation, Reagent, etc.); VALUE and DESCRIPTION.
1; Cells; 5 uL; white, solid bottom 1536-well Greiner assay plate.
2; Compounds; 23 nL; Kalypsis pin tool (Wako USA) equipped with a 1536-well pin head to transfer to the assay plates.
3; Incubation; 48 hours; 37C incubation.
4; Reagent;5uL; CellTiter Glo (Promega).
5; Detector; 425V; Luminescence; Viewlux PerkinElmer.
NOTES (numbers refer to Sequence numbers above)
1. The cell-based screening methods employed in this study were like those previously published. Briefly, the corresponding myeloma cell lines were screened in 1,536-well plates with 500 cells, 5-uL per well for inhibition of cell viability (assessed by measuring ATP levels with CellTiterGlo).
2. NCATS MIPE 4.0 library of approved and investigational drugs were added using the Kalypsis pin tool. Wells treated with DMSO only for 100% viability and media only cells for 0% viability were used as controls.
3. The assay plates were covered and incubated for 48 hours in a 37C, 5% CO2 incubator with controlled humidity.
4. After 48 hours, CellTilter-GloTM luminescent substrate mix (Promega) reagent was added to the assay plate and plates we incubated for 5 min at room temperature.
5. Signal was measured as median relative luminescence units on a ViewLux (PerkinElmer) multiplate reader.
[1] Heske CM, Davis MI, Baumgart JT, Wilson K, Gormally MV, Chen L, Zhang X, Ceribelli M, Duveau DY, Guha R, Ferrer M, Arnaldez FI, Ji J, Tran HL, Zhang Y, Mendoza A, Helman LJ, Thomas CJ. Matrix Screen Identifies Synergistic Combination of PARP Inhibitors and Nicotinamide Phosphoribosyltransferase (NAMPT) Inhibitors in Ewing Sarcoma. Clin Cancer Res. 2017 Dec 1;23(23):7301-7311. doi: 10.1158/1078-0432.CCR-17-1121. Epub 2017 Sep 12. PMID: 28899971; PMCID: PMC6636827.
For orientation: Cellular ATP, detected with luciferase, serves as a proxy for viable cell number.
As for `CNCC[C@H](Oc1cccc2ccccc12)c1cccs1`, the Potency is 26.4 µM (active).
Regarding `CN(CCOc1ccc(CC2SC(=O)NC2=O)cc1)c1ccccn1` (stereo not given), the “viability (% of DMSO)” value was 107% (inactive).
Still for that read-out and setting: as for `Cn1c(=O)c2c(ncn2CC(O)CO)n(C)c1=O` (stereo not given), the figure is 99.4% (inactive).
As for `CCCCc1oc2ccc(NS(C)(=O)=O)cc2c1C(=O)c1ccc(OCCCN(CCCC)CCCC)cc1`, the Potency is 20.9 µM (active).
For `CC(C)(C#N)c1cc(Cn2cncn2)cc(C(C)(C)C#N)c1`, the “viability (% of DMSO)” value is 101% (inactive).
As to `CCCc1cc(C(N)=S)ccn1`, the “viability (% of DMSO)” value was 92.7% (inactive).
As for `COc1ccc2cc3[n+](cc2c1OC)CCc1cc2c(cc1-3)OCO2`, the Potency is 10.5 µM (active).
`COc1ccc(C(=O)CC(=O)c2ccc(C(C)(C)C)cc2)cc1`: the Potency is 7.43 µM (active).
Regarding `O[C@@H](CNC[C@H](O)[C@H]1CCc2cc(F)ccc2O1)[C@@H]1CCc2cc(F)ccc2O1`, the Potency was 16.6 µM (active).
Regarding `CN1CCN(c2c(F)cc3c(=O)c(C(=O)O)cn(CCF)c3c2F)CC1`, the “viability (% of DMSO)” value was 87.7% (inactive).
On the same count and under the same terms, for `NS(=O)(=O)c1cc2c(cc1Cl)NC(C(Cl)Cl)NS2(=O)=O` (stereo not given) the value was 113% (inactive).
`COC(=O)Nc1nc2ccc(Sc3ccccc3)cc2[nH]1`: the Potency is 1.18 µM (active).
On the same count and under the same terms, as for `CNS(=O)(=O)CCc1ccc2[nH]cc(C3CCN(C)CC3)c2c1`, the figure is 18.7 µM (active).
Consider `CC1(C)[C@H](C(=O)O)N2C(=O)C[C@H]2S1(=O)=O`, for which the “viability (% of DMSO)” value is 111% (inactive).
`Nc1nc(F)nc2c1ncn2[C@@H]1O[C@H](CO)[C@@H](O)[C@@H]1O`: the Potency was 0.526 µM (active).
Turning to `C[C@@H]1CN(c2c(F)c(N)c3c(=O)c(C(=O)O)cn(C4CC4)c3c2F)C[C@H](C)N1`, the “viability (% of DMSO)” value was 123% [at 23.2 µM] (inactive).
Same read-out and setting: for `CCn1cc(C(=O)O)c(=O)c2cc(F)c(N3CCNCC3)nc21` the value was 98.9% (inactive); for `CO[C@@]12[C@H](COC(N)=O)C3=C(C(=O)C(C)=C(N)C3=O)N1C[C@@H]1N[C@@H]12`, 120% (inactive).
`CNS(=O)(=O)Cc1ccc2[nH]cc(CCN(C)C)c2c1`: the “viability (% of DMSO)” value was 82.9% (inactive).
Still for that read-out and setting: for `OC(Cn1cncn1)(Cn1cncn1)c1ccc(F)cc1F` the value was 131% (inactive); for `C[C@@H](CN1CC(=O)NC(=O)C1)N1CC(=O)NC(=O)C1`, 78.8% (inactive); for `Cc1onc(-c2ccccc2Cl)c1C(=O)N[C@@H]1C(=O)N2[C@@H]1SC(C)(C)[C@@H]2C(=O)O`, 88.7% (inactive).
For the molecule `CC(N)C12CC3CC(CC(C3)C1)C2` (stereo not given), the “viability (% of DMSO)” value was 81.4% (inactive).
For the molecule `C[C@@H](NCCCc1cccc(C(F)(F)F)c1)c1cccc2ccccc12`, the “viability (% of DMSO)” value was 109% (inactive).
`CC(C)NCC(O)c1ccc(NS(C)(=O)=O)cc1` (stereo not given): the “viability (% of DMSO)” value was 114% (inactive).
For `Nc1ccc(S(=O)(=O)Nc2ccccn2)cc1`, the “viability (% of DMSO)” value is 100% (inactive).
Same read-out and setting: for `N[C@@H](C(=O)N[C@@H]1C(=O)N2C(C(=O)O)=C(Cl)CS[C@H]12)c1ccccc1` the value was 80.4% (inactive).
With `C1CCC(C(CC2CCCCN2)C2CCCCC2)CC1` (stereo not given), the Potency is 14.8 µM (active).
Take `O=C(O)c1cc(=O)[nH]c(=O)[nH]1`: the “viability (% of DMSO)” value was 113% (inactive).
For `CCOC(=O)[C@H](CCc1ccccc1)N[C@H]1CCc2ccccc2N(CC(=O)O)C1=O`, the Potency is 18.7 µM (active).
Take `NC1(c2ccc(-c3nc4ccn5c(=O)[nH]nc5c4cc3-c3ccccc3)cc2)CCC1`: the Potency was 1.87 µM (active).
Regarding `COC(c1ccccc1)(c1ccccc1)[C@H](Oc1nc(C)cc(C)n1)C(=O)O`, the “viability (% of DMSO)” value was 112% (inactive).
On to `Nc1nc(N)nc(-c2cc(Cl)ccc2Cl)n1`, for which the “viability (% of DMSO)” value was 77.6% (inactive).
On the same count and under the same terms, for `CCN[C@H]1C[C@H](C)S(=O)(=O)c2sc(S(N)(=O)=O)cc21` the value was 101% (inactive); for `CCn1cc(C(=O)O)c(=O)c2cc(F)c(N3CCNCC3)cc21`, 122% (inactive); for `O=S(=O)(c1cccc2cnccc12)N1CCCNCC1`, 75.5% (inactive).
The same measure, in the same setting: for `CCc1cc(C(N)=S)ccn1` the value was 91.7% (inactive); for `CCC(C)(C)c1ccc(CC(C)CN2C[C@@H](C)O[C@@H](C)C2)cc1` (stereo not given in full), 76.5% (inactive).
For `OCc1ccc(-c2nn(Cc3ccccc3)c3ccccc23)o1`, the “viability (% of DMSO)” value is 102% (inactive).
On the same count and under the same terms, as for `O=P(O)(O)C(O)(Cc1cccnc1)P(=O)(O)O`, the figure is 92.9% (inactive).
